Each structure is given as a SMILES string. Records with an inconclusive call do not appear. Entries that show only a call come without a potency. Activity calls are given as the source filed them. The call rests on the fitted dose curve; in most records, active means well fitted curve in the direction sought with a large enough effect; inconclusive means small, poorly fitted or top-dose-only effect, or effect the other way, or another doubt; inactive means no such curve, though single readings can be large or run the other way.

The nature of the assay: Quantitative high throughput screen to test cell viability of anti-malarial compounds targeting the delayed death phenotype. Conditions: HepG2 viability, CellTiter-Glo luminescence, 48 h; series mostly up to 46.1 µM. The text has this: The biochemical processes that make this organelle essential for erythrocytic stage parasites are not well understood. However, antibiotics, such as azithromycin and tetracycline, which target the apicoplast translational machinery, have a potent antimalarial effect. […] We have developed a cell-based assay that measures parasite growth based on the expression of an integrated copy of a firefly luciferase reporter. To detect small molecules that cause this 'delayed death' phenotype, erythrocytes infected with the luciferase-expressing parasites were incubated with compounds for either one or two generations, corresponding to 48 and 96 hours, respectively. Compounds that inhibit parasite growth in the second generation, but not the first, should be enriched in antimalarials that target the apicoplast. Growth inhibition is detected by a decrease in luciferase activity. The goal of this counterscreen is to measure the cytoxoxicity (against HepG2 cell line) of a set of anti-malarial compounds that target the delayed death pheonotype as identified by the qHTS assay that inhibit the development of the apicoplast in the malarial parasite Plasmodium falciparum. NIH Molecular Libraries Probe Production Network [MLPCN] NIH Chemical Genomics Center [NCGC] MLPCN Grant: R21 NS059500 Assay Provider: David Fidock and Eric Ekland, Columbia University
Cells were plated at a density of 2000 cells/well/5uL in 1536 well white tissue culture plate with culture medium. Triplicate plates were prepared. Plates were incubated at 37C, 5% CO2 for 5 hours and then 23nL of compounds and positive control were transferred to the assay plates. Tetraoctylammonium bromide was added as a positive control. Plates were then incubated at 37C, 5% CO2 for 48 hours. 5 uL of CellTitler-Glo buffer was added to each well and then incubated for 30 min at room temperature. Luminescence was measured using ViewLux (1 second, slow, 2X).
Regarding `C[C@@H]1CN(CCO[Si](C)(C)C(C)(C)C)C(=O)c2cc(NC(=O)Nc3ccccc3)ccc2O[C@@H](C)CCCCO[C@H]1CN(C)S(=O)(=O)c1ccc(F)cc1`, the Potency result was “inactive”. Next, `COCOC[C@H](C)N1C[C@@H](C)[C@H](CN(C)S(=O)(=O)c2ccc(F)cc2)OCCCC[C@H](C)Oc2ccc(NC(=O)Nc3ccccc3)cc2C1=O`: 7.91 µM (active). Turning to `C[C@@H]1CN([C@@H](C)COC(=O)c2ccccc2)C(=O)c2cc(NC(=O)Nc3ccccc3)ccc2O[C@@H](C)CCCCO[C@H]1CN(C)S(=O)(=O)c1ccc(F)cc1`, the Potency result was “inactive”. For `COc1ccc(COC[C@H](C)N2C[C@@H](C)[C@H](CN(C)S(=O)(=O)c3ccc(F)cc3)OCCCC[C@H](C)Oc3ccc(NC(=O)Nc4ccccc4)cc3C2=O)cc1`, the Potency result was “inactive”. On to `C[C@@H]1CN([C@@H](C)CO)C(=O)c2cc(Nc3nc4ccccc4o3)ccc2O[C@@H](C)CCCCO[C@H]1CN(C)S(=O)(=O)c1ccc(F)cc1`, for which the Potency entry was “inactive”. For `COc1ccc(COCCN2C[C@@H](C)[C@H](CN(C)S(=O)(=O)c3ccc(F)cc3)OCCCC[C@H](C)Oc3ccc(NC(=O)Nc4ccccc4)cc3C2=O)cc1`, the Potency result was “inactive”. With `C[C@@H]1CN(CCO)C(=O)c2cc(NC(=O)Nc3ccccc3)ccc2O[C@@H](C)CCCCO[C@H]1CN(C)S(=O)(=O)c1ccc(F)cc1`, the Potency entry was “inactive”. Consider `C[C@@H]1CN([C@@H](C)CO)C(=O)c2cc(NC(=O)Nc3ccccc3)ccc2O[C@@H](C)CCCCO[C@H]1CN(C)S(=O)(=O)c1ccccc1F`, for which the Potency result is “inactive”. Take `C[C@@H]1CN([C@@H](C)COC(=O)c2ccccc2)C(=O)c2cc(NC(=O)Nc3ccccc3)ccc2O[C@@H](C)CCCCO[C@H]1CN(C)C(=O)OC(C)(C)C`: the Potency result was “inactive”. As for `C[C@@H]1CN(C)C(=O)c2cc(NC(=O)Nc3ccccc3)ccc2O[C@@H](C)CCCCO[C@@H]1CN(C)S(=O)(=O)c1ccc(F)cc1`, the entry is “inactive”; as for `C[C@@H]1CN([C@@H](C)CO)C(=O)c2cc(NC(=O)Nc3ccccc3)ccc2O[C@@H](C)C/C=C/CO[C@H]1CN(C)S(=O)(=O)c1ccc(F)cc1`, “inactive”. `C[C@@H]1CN([C@@H](C)CO)C(=O)c2cc(NC(=O)Nc3ccccc3)ccc2O[C@@H](C)CCCCO[C@H]1CN(C)S(=O)(=O)c1cccc(F)c1`: the Potency entry is “inactive”. As to `C[C@@H]1CN([C@@H](C)CO)C(=O)c2cc(NC(=O)Nc3ccccc3)ccc2O[C@@H](C)CCCCO[C@H]1CN(C)C(=O)OC(C)(C)C`, the Potency entry is “inactive”. With `C[C@@H]1CN([C@@H](C)CO)C(=O)c2cc(N)ccc2O[C@@H](C)CCCCO[C@H]1CN(C)S(=O)(=O)c1ccc(F)cc1`, the Potency result is “inactive”. As for `Cc1noc(C)c1NC(=O)Nc1ccc2c(c1)C(=O)N(C(C)C)C[C@@H](C)[C@H](CN(C)S(=O)(=O)c1ccc(F)cc1)OCCCC[C@H](C)O2`, the Potency result was “inactive”.

Regarding `C[C@@H]1CN([C@H](C)CO[Si](C)(C)C(C)(C)C)C(=O)c2cc(NC(=O)Nc3ccccc3)ccc2O[C@@H](C)CCCCO[C@H]1CN(C)S(=O)(=O)c1ccc(F)cc1`, the Potency result is “inactive”. As to `C[C@@H]1CN([C@@H](C)CO[Si](C)(C)C(C)(C)C)C(=O)c2cc(NC(=O)Nc3ccccc3)ccc2O[C@@H](C)CCCCO[C@H]1CN(C)S(=O)(=O)c1ccc(F)cc1`, the Potency result was “inactive”. On to `C=CCOC(=O)N(C)C[C@H]1OCCCC[C@H](C)Oc2ccc(NC(=O)Nc3ccccc3)cc2C(=O)N([C@@H](C)CO[Si](C)(C)C(C)(C)C)C[C@H]1C`, for which the Potency entry was “inactive”.

As to `Cc1noc(C)c1NC(=O)Nc1ccc2c(c1)C(=O)N([C@@H](C)CO)C[C@@H](C)[C@H](CN(C)S(=O)(=O)c1ccc(F)cc1)OCCCC[C@H](C)O2`, the Potency result is “inactive”. As to `C[C@@H]1CN([C@@H](C)CN=[N+]=[N-])C(=O)c2cc(NC(=O)Nc3ccccc3)ccc2O[C@@H](C)CCCCO[C@H]1CN(C)S(=O)(=O)c1ccc(F)cc1`, the Potency entry is “inactive”.

In the case of `C=CCOC(=O)N(C)C[C@@H]1OCCCC[C@H](C)Oc2ccc(NC(=O)Nc3ccccc3)cc2C(=O)N([C@H](C)COC(=O)c2ccccc2)C[C@H]1C`, the Potency entry is “inactive”.

For `COCCOC(=O)N(C)C[C@@H]1OCCCC[C@H](C)Oc2ccc(NC(=O)Nc3ccccc3)cc2C(=O)N([C@@H](C)CO)C[C@H]1C`, the Potency entry is “inactive”.

Take `C[C@@H]1CN([C@@H](C)CO)C(=O)c2cc(NC(=O)Nc3ccccc3)ccc2O[C@@H](C)CCCCO[C@H]1CN(C)S(=O)(=O)c1cccnc1`: the Potency entry is “inactive”. With `C[C@@H]1CN([C@@H](C)COC(C)(C)C)C(=O)c2cc(NC(=O)Nc3ccccc3)ccc2O[C@@H](C)CCCCO[C@H]1CN(C)S(=O)(=O)c1ccc(F)cc1`, the Potency entry was “inactive”. `CC(C)NC(=O)Nc1ccc2c(c1)C(=O)N([C@@H](C)CO)C[C@@H](C)[C@H](CN(C)S(=O)(=O)c1ccc(F)cc1)OCCCC[C@H](C)O2`: the Potency entry was “inactive”.

With `C[C@@H]1CN([C@@H](C)COC(=O)C(C)(C)C)C(=O)c2cc(NC(=O)Nc3ccccc3)ccc2O[C@@H](C)CCCCO[C@H]1CN(C)S(=O)(=O)c1ccc(F)cc1`, the Potency result was “inactive”. As to `C[C@@H]1CN([C@@H](C)CO)C(=O)c2cc(NC(=O)Nc3ccccc3)ccc2O[C@@H](C)C/C=C\CO[C@H]1CN(C)S(=O)(=O)c1ccc(F)cc1`, the Potency result is “inactive”. As for `C=CCOC(=O)N(C)C[C@@H]1OCCCC[C@H](C)Oc2ccc(NC(=O)Nc3ccccc3)cc2C(=O)N([C@@H](C)CO)C[C@H]1C`, the entry is “inactive”; as for `C[C@@H]1CN([C@@H](C)CO)C(=O)c2cc(NC(=O)Nc3ccccc3)ccc2O[C@@H](C)CCCCO[C@H]1CN(C)Cc1ccc(C(F)(F)F)cc1`, “inactive”; as for `C[C@@H]1CN([C@@H](C)CO)C(=O)c2cc(NC(=O)Nc3ccccc3)ccc2O[C@@H](C)CCCCO[C@H]1CN(C)S(=O)(=O)c1ccc(C(F)(F)F)cc1`, “inactive”.

These data come from PubChem BioAssay AID504602 (National Center for Advancing Translational Sciences (NCATS), 2011).
